Assay results as given in ChEMBL document CHEMBL3988442, “University of Dundee, Small-Polar-MMV Screening Library” (2021).
The whole screen tested about 48,000 compounds, of which about 13,000 (27%) showed an effect of 50% or more. Some of the results follow.

The compounds below were run on Wolbachia pipientis (assay: Anti-Wolbachia Cell-Based Screen). Details: 5 µM.
Type: functional
Design: scale not given: in the data most compounds retested in dose-response had high values
For `O=C1CC[C@H]2[C@H](CCN2C(=O)C2CCCO2)N1CCN1CCCC1` (some centres not stated), the “Percent Effect” value was 13.58%. For `Cc1c[nH]nc1C1CCCN1Cc1ccncc1` (configuration not stated), the “Percent Effect” value was 100.6%. `CCCc1nc(C)c(C(=O)NCCN2CCOCC2)s1` was tested, and the “Percent Effect” value was 118.3%. `CCOC(CC)C(=O)NCc1ccnc(Oc2ccc(F)cc2)c1` (configuration not stated) was tested, and the “Percent Effect” value was -12.82%. `CCSc1ccc(NC(=O)NC(C)c2ccncc2)cn1` (configuration not stated) was tested, and the “Percent Effect” value was 4.069%. In the case of `CN(Cc1ccccc1)CC1CC2(CO1)CN(c1nncs1)C2` (configuration not stated), the “Percent Effect” value is reported as 4.017%. `COC(=O)c1ccoc1CN(C)CC(=O)N(C)C` was tested, and the “Percent Effect” value was 115.3%. `CCc1oc(C(=O)N2CC[C@H]3CC[C@@H](C2)N3)cc1CN(CC)CC` was tested, and the “Percent Effect” value was 112%. `CCn1cc(S(=O)(=O)NC(CO)Cc2ccccc2)cn1` (configuration not stated) was tested, and the “Percent Effect” value was -18.17%. `COCCN1CCC2(CC1)CC(N1CCOCC1)c1ccc(C)cc12.O=C(O)C(F)(F)F.O=C(O)C(F)(F)F` (configuration not stated) was tested, and the “Percent Effect” value was -12.46%. For `CC(C)NC(=O)NC[C@H]1OC[C@@H](NCc2cccs2)[C@@H]1O`, the “Percent Effect” value was 11.97%. With `CC(=O)N1CCCC1C(=O)NCCOc1ccc(C(C)C)cc1` (configuration not stated) the “Percent Effect” value was 97.98%. With `CCn1cc(CN2CCCN(C(=O)C3=NN(C)C(=O)CC3)CC2)cn1` the “Percent Effect” value was 3.458%. In the case of `CN(CC1=CCCN(Cc2cccc(C#N)c2)C1)C(=O)c1ccco1`, the “Percent Effect” value is reported as 6.358%. For `COc1cc(C)ccc1OCCN1CC[C@@]2(O)CCNC[C@H]2C1`, the “Percent Effect” value was 28.12%. With `COc1ccc(C(=O)C2CCCN(c3cnccn3)C2)c(C)c1` (configuration not stated) the “Percent Effect” value was -36.51%. `Cc1ncc(CN(C)C2CCCN(c3cccnn3)C2)s1` (configuration not stated) was tested, and the “Percent Effect” value was 87.88%. With `Cl.O=C(NCc1ccc(F)cc1)N1CCN(CC(O)C2CC2)CC1` (configuration not stated) the “Percent Effect” value was 111%. With `CCc1nc(CN2CCCN(C(=O)c3cn[nH]c3CC)CC2)cs1` the “Percent Effect” value was 9.391%. For `CC(=O)Nc1ccc(CNC(=O)CNCc2nnc(C)o2)cc1`, the “Percent Effect” value was -22.07%. With `CN(C)CC1(O)CCCN(Cc2cnc(-c3ccco3)nc2)CC1` (configuration not stated) the “Percent Effect” value was 2.959%. For `O=C(c1ccc[nH]1)N1CCN(C(c2ccccc2)C(F)(F)F)CC1` (configuration not stated), the “Percent Effect” value was -1.01%. For `CCNC(=O)CNC(=O)Nc1cccc(Cl)c1SC(F)F`, the “Percent Effect” value was -15.46%. For `CC(C)Oc1nnc(SCC(=O)NCC(=O)N2CCCC2)s1`, the “Percent Effect” value was 11.98%. In the case of `CCc1nc(N)sc1C(=O)N1CCCC(CCc2ccccc2C)C1` (configuration not stated), the “Percent Effect” value is reported as 1.755%. `NC(=O)c1cc(C2CCCN(C(=O)CCc3cscn3)C2)n[nH]1` (configuration not stated) was tested, and the “Percent Effect” value was 0.5679%. In the case of `COc1ccc(N2CCN(C(=O)CCn3nnnc3C)CC2(C)C)cc1`, the “Percent Effect” value is reported as 5.117%. For `COC(=O)c1ccc(N2CCN(C(=O)c3ccn(C)c(=O)c3)CC2)cc1`, the “Percent Effect” value was 7.353%. With `COCC(=O)N1Cc2nccn2CC(CN(C)Cc2cccnc2)C1` (configuration not stated) the “Percent Effect” value was 3.316%. In the case of `COc1ccc(C(=O)N2CCC(Oc3ccccc3)(C(=O)O)CC2)o1`, the “Percent Effect” value is reported as -6.202%. In the case of `Cc1nc(CNC(=O)Nc2ccc(N(C)C)nc2)sc1C`, the “Percent Effect” value is reported as -4.03%. For `Cc1cnn(CC2CCCN2Cc2nnc(-c3ccccc3)o2)c1` (configuration not stated), the “Percent Effect” value was 97.7%.
